Screening results (PubChem)
MCF10A rerep: A quantitative high throughput screen for small molecules that induce DNA re-replication in MCF 10a normal breast cells. Potency, µM (doses to about 46.1 µM), hits mostly activators. actives 2.9% (n = 350,000). MCF 10A DNA re-replication, Hoechst nuclear intensity, 48 h; note: nearly all actives have a fitted effect of over 50% in size
KCNH2 3.1 inh: qHTS for Inhibitors of KCHN2 3.1: Mutant qHTS | actives 0.95% (n = 340,000) | activity change, % (tested at about 1.8 µM) | U2OS KCNH2 3.1, thallium flux FluxOr; stronger effect = lower value | AID 720553, 2013;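 active = maximum activity change below -70%; inconclusive = maximum activity change from -70% to -50%; inactive = maximum activity change above -50%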;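 note: thallium influx rate constant from kinetic fluorescence after stimulation buffer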
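Measured as rate of thallium-driven FluxOr signal in transduced U2OS cells carrying the 3.1 channel, read kinetically for 2 min upon stimulation; values are rate constants scaled to DMSO control wells.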
KB-3-1 tox: qHTS assay for MDR1-selective chemotherapeutics: Primary screen using the parental adenocarcinoma cell KB-3-1; KB-3-1 viability, CellTiter-Glo ATP luminescence, 72 h; Potency, µM (series often up to 46.1 µM), actives largely listed as cytotoxic; actives 1.4% (n = 400,000); AID 1347075, 2019; note: nearly all actives have a fitted effect of over 60% in size
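72 h, 37 °C compound treatment of KB-3-1 parental cells; CellTiter-Glo added, 10 min, luminescence read. Data corrected against DMSO-only plates and normalized before curve fitting.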
hERG WT inh: qHTS for Inhibitors of KCHN2 3.1: Wildtype qHTS; U2OS, BacMam KCNH2, thallium flux FluxOr; stronger effect = lower value; actives 0.37% (n = 340,000); activity change, % at 1.84 µM;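 active = maximum activity change below -70%; inconclusive = maximum activity change between -70% and -50%; inactive = maximum activity change above -50%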
Target sequence (Q12809 whole entry, looked up): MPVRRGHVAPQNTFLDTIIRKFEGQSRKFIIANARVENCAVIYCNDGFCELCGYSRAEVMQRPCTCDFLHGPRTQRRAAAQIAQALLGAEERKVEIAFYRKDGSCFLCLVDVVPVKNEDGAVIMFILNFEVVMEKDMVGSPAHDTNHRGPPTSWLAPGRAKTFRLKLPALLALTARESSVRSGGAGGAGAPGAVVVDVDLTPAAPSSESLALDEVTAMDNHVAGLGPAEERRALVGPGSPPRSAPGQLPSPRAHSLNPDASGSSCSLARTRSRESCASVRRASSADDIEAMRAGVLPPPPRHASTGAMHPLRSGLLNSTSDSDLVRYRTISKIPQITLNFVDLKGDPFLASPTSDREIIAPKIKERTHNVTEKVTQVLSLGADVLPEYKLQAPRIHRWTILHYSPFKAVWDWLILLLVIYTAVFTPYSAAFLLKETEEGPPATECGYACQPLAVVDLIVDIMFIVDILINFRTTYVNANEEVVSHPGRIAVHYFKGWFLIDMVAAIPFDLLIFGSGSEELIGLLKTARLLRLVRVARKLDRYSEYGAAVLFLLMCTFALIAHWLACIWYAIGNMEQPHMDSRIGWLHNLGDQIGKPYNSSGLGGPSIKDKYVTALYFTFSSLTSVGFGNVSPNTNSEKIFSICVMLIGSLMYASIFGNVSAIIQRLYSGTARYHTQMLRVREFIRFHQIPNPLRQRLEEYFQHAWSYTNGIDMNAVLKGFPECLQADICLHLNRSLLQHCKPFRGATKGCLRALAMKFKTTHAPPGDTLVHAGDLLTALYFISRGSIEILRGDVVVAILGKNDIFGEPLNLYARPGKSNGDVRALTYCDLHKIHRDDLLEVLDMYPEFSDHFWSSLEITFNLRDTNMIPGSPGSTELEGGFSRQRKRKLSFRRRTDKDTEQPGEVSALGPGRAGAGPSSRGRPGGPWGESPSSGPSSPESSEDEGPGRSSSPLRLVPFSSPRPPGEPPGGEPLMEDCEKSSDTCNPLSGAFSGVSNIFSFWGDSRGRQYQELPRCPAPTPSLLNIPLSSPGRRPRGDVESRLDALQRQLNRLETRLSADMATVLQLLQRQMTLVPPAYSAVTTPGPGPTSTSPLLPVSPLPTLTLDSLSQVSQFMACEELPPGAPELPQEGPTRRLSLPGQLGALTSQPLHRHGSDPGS
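U2OS cells transduced with wild-type KCNH2 virus are loaded with FluxOr dye for 45 min, and thallium flux is measured in kinetic reads before and after stimulation buffer. Rate constants are normalized to DMSO controls.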
SW480 rereplic: A quantitative high throughput screen for small molecules that induce DNA re-replication in SW480 colon adenocarcinoma cells | SW480 DNA re-replication, Hoechst DNA content imaging, 48 h | actives 1.8% (n = 340,000) | Potency, µM (highest dose often 46.1 µM), most hits filed as activators | AID 624297, 2012; note: nearly all actives have a fitted effect of over 55% in size
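Readout is total intensity of Hoechst-stained nuclei, excited at 405 nm and collected at 500-530 nm. Compound treatment lasted 48 hr at 37 C in 5% CO2 before staining.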
KB-V1 MDR tox: qHTS assay for MDR1-selective chemotherapeutics: Primary screen using the drug-selected MDR subline cells KB-V1; Potency, µM (doses to about 46.1 µM), most hits filed as cytotoxic; KB-V1 MDR cells viability, CellTiter-Glo, 72 h; AID 1347076, 2019; actives 3.4% (n = 400,000); note: nearly all actives have a fitted effect of over 60% in size
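Luminescent ATP read-out (CellTiter-Glo, 10 min) measures survival of drug-selected KB-V1 MDR cells after 72 h, 37 degrees C compound exposure. Medium: phenol-red-free DMEM, 10% FBS. Values from fitted concentration-response curves.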
Each line names hits and unclear results; the compound was inactive in the other large screens; ! = a repeat was not active. Most compounds without a hit are left out; they make up all but 7.6% or so of the library. Unless noted, calls come from the whole dose curve; as a rule, active = well fitted curve in the direction sought with a large enough effect; inconclusive = small, poorly fitted or top-dose-only effect, or another doubt; inactive = no such curve, though single readings can be large; an effect the other way counts as inactive or inconclusive.

CCN(CC)S(=O)(=O)c1cccc(C(=O)N[C@H](C(=O)O)C(C)C)c1	hERG WT inh -170.4
Cc1cccc(C(=O)Nc2ccc(C(=O)/C=C/c3ccncc3)cc2)c1	MCF10A rerep inconclusive, KB-3-1 tox inconclusive, SW480 rereplic inconclusive
COC(=O)C1=C(C)NC(C)=C(C(=O)OCC2CCCO2)C1c1cccc(Br)c1 (stereo unspecified)	MCF10A rerep inconclusive, KB-V1 MDR tox inconclusive
Cc1ccc(C)c(S(=O)(=O)N(C)c2ccc(OC(=O)CN3C(=O)NC4(CCCC4)C3=O)cc2)c1	none
C/C(=N\Nc1ncnc2sc(C)c(C)c12)c1ccccn1	MCF10A rerep inconclusive, KB-3-1 tox inconclusive, hERG WT inh -73.0, SW480 rereplic inconclusive, KB-V1 MDR tox inconclusive
O=C(/C=C/c1ccc(Cl)cc1)N(Cc1ccccc1)C1CCS(=O)(=O)C1 (stereo unspecified)	KCNH2 3.1 inh -75, KB-V1 MDR tox inconclusive
Cn1c(=O)c2c(nc(SCc3nc(N)nc(N4CCCCC4)n3)n2C)n(C)c1=O	KB-3-1 tox inconclusive, KB-V1 MDR tox 15µM
CN1CCC(OC(=O)Cc2ccc(Cl)cc2)CC1	SW480 rereplic 15µM, KB-V1 MDR tox inconclusive (no result: hERG WT inh)
CC(=O)c1c(C)[nH]c(C(=O)Nc2cccc(C(F)(F)F)c2)c1C	KB-3-1 tox inconclusive, KB-V1 MDR tox 13µM
O=C(CC1S/C(=N/N=C/c2cccs2)NC1=O)Nc1ccc(Cl)cc1 (stereo unspecified)	none
CCOc1ccc(NC(=O)CSc2ncc(-c3ccc(F)cc3)n2Cc2ccco2)cc1	MCF10A rerep inconclusive, SW480 rereplic inconclusive
O=C(Nc1ccc(SC(F)F)cc1)c1ccc(F)cc1	MCF10A rerep 0.82µM, SW480 rereplic inconclusive
COc1ccc(C(=O)Nc2nc3ccccc3n2CCOc2ccc(Cl)cc2)cc1	none (no result: MCF10A rerep, KCNH2 3.1 inh, hERG WT inh, SW480 rereplic)
COc1ccccc1-n1cnc2cc(NCc3cccs3)ccc21	MCF10A rerep 1.5µM, KB-3-1 tox 1.2µM, SW480 rereplic 2.1µM, KB-V1 MDR tox inconclusive
C/C=C/Cn1c(SCc2ccccc2)nc2c1c(=O)[nH]c(=O)n2C	KB-V1 MDR tox 2.9µM
CCn1nnnc1NCc1c(OC)ccc2ccccc12	KB-3-1 tox inconclusive, KB-V1 MDR tox inconclusive
O=C(Nc1ccccc1)C1=C[C@H](c2csc3ccccc23)C[C@H](OCCCCO)O1	none
Cc1cc(C)cc(-n2ccnc2SCC(=O)O)c1	none
CCOC(=O)c1cc(CC)sc1NC(=O)CN1C(=O)C(=O)N(CC(C)C)C1=O	MCF10A rerep inconclusive
COc1ccc(CNC(=O)C2CCC(CNC(=O)[C@@H]3Cc4ccccc4CN3)CC2)cc1 (stereo partly specified)	MCF10A rerep inconclusive, SW480 rereplic inconclusive
O=C(Nc1ccccc1)Nc1ncc([N+](=O)[O-])s1	KB-3-1 tox 18.4µM, SW480 rereplic inconclusive, KB-V1 MDR tox inconclusive
COc1cc2c3nnc(-c4ccc(F)cc4)c-3cn(Cc3cccc(C)c3)c2cc1OC	MCF10A rerep inconclusive, KB-3-1 tox inconclusive, SW480 rereplic 20.6µM
CN1CCN(c2ccc(NC(=O)COc3cccc4ccccc34)cc2)CC1	none
CCN(C)C1CN(Cc2cn(Cc3ccc(Cl)cc3)nn2)S(=O)(=O)C1 (stereo unspecified)	none (no result: MCF10A rerep, KCNH2 3.1 inh, hERG WT inh, SW480 rereplic)
Cc1ccc(NC(=O)CC(C)S(=O)(=O)c2ccc3c(c2)NC(=O)CO3)c(C)c1 (stereo unspecified)	none (no result: MCF10A rerep, KCNH2 3.1 inh, hERG WT inh, SW480 rereplic)
O=C(N/N=C\c1ccc(CN(Cc2ccc(Cl)cc2)S(=O)(=O)c2ccccc2)o1)C(=O)Nc1ccc(F)cc1	KCNH2 3.1 inh -75.5
CCSc1nnc2c(n1)[nH]c1c(C)cccc12	KB-3-1 tox inconclusive, KB-V1 MDR tox 16µM
C=CCn1c(SCc2ccccc2Cl)nnc1-c1sc2nc(C)cc(C)c2c1N	MCF10A rerep 10µM, SW480 rereplic 18µM
Cc1ccc2c(cnn2C(=O)CCC(=O)NCc2ccccc2Cl)c1	none
O=C(Nc1ccc(N2CCOCC2)cc1)Nc1ccc(Cl)c(Cl)c1	KB-3-1 tox inconclusive, KB-V1 MDR tox 18µM
O=C(NC(=S)Nc1ccc(N2CCCCC2)cc1)c1ccco1	MCF10A rerep inconclusive, SW480 rereplic inconclusive, KB-V1 MDR tox 8.2µM
CCOC(=O)CSc1nc(-c2ccncc2)ccc1C#N	MCF10A rerep 12µM
Cc1c(C(=O)NCCc2ccccc2)cccc1-n1cnc2cccnc21	none (no result: MCF10A rerep, KCNH2 3.1 inh, hERG WT inh, SW480 rereplic)
CCOC(=O)c1ccccc1NC(=O)Cn1ncc2c([nH]c3ccccc32)c1=O	none (no result: MCF10A rerep, KCNH2 3.1 inh, hERG WT inh, SW480 rereplic)
Cc1ccc(C(=O)C2CCN(CC(=O)Nc3ccc4c(c3)OCCO4)CC2)cc1	KB-V1 MDR tox 11.6µM
COc1ccccc1NS(=O)(=O)c1cc(NC(=S)Nc2cc(C)cc(C)c2)ccc1Cl	KB-3-1 tox inconclusive, KB-V1 MDR tox 15µM
CCOC(=O)c1[nH]c2cc(OC)c(OC)cc2c1NC(=O)CN(C)C1CCCCC1	KB-3-1 tox inconclusive, KB-V1 MDR tox 7.31µM
Cc1[nH]c2ccccc2c1C(=O)C(C)OC(=O)c1ccc(NC(=O)CC#N)cc1 (stereo unspecified)	none
O=C(O)CCn1cc(/C=C2/NC(=S)N(c3ccccc3)C2=O)c(-c2ccccc2)n1	none
Nc1cc(=O)[nH]c(SCC(=O)N2CCN(S(=O)(=O)c3ccc4ccccc4c3)CC2)n1	none
Cc1ccc(C(C2C(=O)CC(C)(C)CC2=O)C2C(=O)CC(C)(C)CC2=O)s1	MCF10A rerep 18.4µM
Cc1ccc(S(=O)(=O)N2CCN(C(=O)COC(=O)CNC(=O)c3ccc(Cl)cc3Cl)CC2)c(C)c1	none
O=C(CN1CCN(S(=O)(=O)c2ccc3ccccc3c2)CC1)Nc1ccc2c(c1)CCC2	KB-V1 MDR tox 18µM
COc1cccc(NC(=O)CSc2nc3ncc(Br)cc3[nH]2)c1	none
Cc1ccc(OCC(=O)c2cc(C)n(-c3ccccc3)c2C)c([N+](=O)[O-])n1	MCF10A rerep inconclusive, KB-3-1 tox 8.2µM, KB-V1 MDR tox 21µM
